± gives the standard deviation of the averaged measurements. Over roughly 33,000 sequences, “E-score (rank enrichment, -0.5 to 0.5)” has its median near -0.0043; the highest 2% begin near 0.24. The entries come from a sample that favours the highest values as a whole.
test system: 2Sp-muMax20 (muMax20 with two 2,6-bis(methyl)pyridine Cys staples); test: PBM 8-mer E-score (E-score (rank enrichment, -0.5 to 0.5)); higher = stronger preferential binding
Description: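 Protein binding microarray (universal PBM chip covering all 10-mers in fixed probe flanks) with chemically synthesized human Max(13-93) bHLH-LZ analogs (not full-length Max) bearing noncanonical residues (hArg, Tha, Aib, Nle at 65) and aromatic Cys staples. Read-out per 8-mer (and its reverse complement): E-score (rank-based enrichment, -0.5 to 0.5) and Z-score of median probe intensity.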

Row | Sequence | PBM 8-mer E-score
1 | ATGTACCA | -0.0255 ± 0.13
2 | AATACCTA | 0.244 ± 0.03
3 | CCACTTTC | 0.123 ± 0.028
4 | ATTACAGA | -0.0244 ± 0.14
5 | CAAATGGG | 0.236 ± 0.052
6 | ATACTAGC | 0.117 ± 0.075
7 | GTCAATTA | 0.0735 ± 0.075
8 | CTTATGAC | 0.0201 ± 0.0061
9 | AGCATTAG | 0.0579 ± 0.1
10 | GTGTACAA | 0.198 ± 0.029
11 | GACACTCA | -0.155 ± 0.12
12 | GCCCTCCA | -0.00293 ± 0.051
13 | AGTAATAA | 0.0744 ± 0.038
14 | ATTCCACC | 0.0112 ± 0.074
15 | ATACATAC | 0.0484 ± 0.023
16 | ACGCGAAC | 0.0549 ± 0.069
17 | TATCGATA | 0.28 ± 0.0074
18 | ATTCGCCC | 0.0547 ± 0.0036
19 | AATTTGGT | -0.00788 ± 0.03
20 | CTTCCGAA | -0.23 ± 0.024
21 | CATGGGCC | -0.227 ± 0.033
22 | TGCCCCAA | 0.274 ± 0.016
23 | CGCGTGAG | 0.219 ± 0.012
24 | GTGTATTA | 0.239 ± 0.069
25 | ACACATGT | 0.326 ± 0.044

Row | Sequence | PBM 8-mer E-score
26 | AGCGTAAC | 0.041 ± 0.14
27 | ATACAAGC | 0.252 ± 0.076
28 | ATCTAAGA | -0.0722 ± 0.047
29 | AGGTAGAG | -0.122 ± 0.024
30 | AAATAGAT | 0.227 ± 0.023
31 | CGTGGCAA | -0.135 ± 0.016
32 | ATGCATTA | 0.319 ± 0.0086
33 | GCTATGCC | -0.00318 ± 0.017
34 | ACGTGTAT | 0.336 ± 0.015
35 | CTTGATTA | 0.0552 ± 0.1
36 | AGCGCAAT | -0.0106 ± 0.054
37 | ATGTAATA | 0.278 ± 0.0077
38 | CGACATCG | -0.164 ± 0.033
39 | CCCCCTTC | -0.195 ± 0.12
40 | AAACAATT | 0.252 ± 0.046
41 | GTCCATCA | -0.0683 ± 0.092
42 | AATGCTTC | 0.126 ± 0.0042
43 | GTCCTTGA | -0.198 ± 0.017
44 | CAGGAACC | -0.307 ± 0.049
45 | ACCGGTCG | -0.287 ± 0.03
46 | AATGCGTA | 0.186 ± 0.021
47 | CCCATGCG | 0.0929 ± 0.051
48 | AGCATGAA | 0.174 ± 0.04
49 | AGCAAGAT | -0.0742 ± 0.058
50 | GCCTTGAC | -0.0306 ± 0.049

Row | Sequence | PBM 8-mer E-score
51 | ATGGGGTG | 0.175 ± 0.018
52 | GAAGCCCC | -0.0537 ± 0.047
53 | ATAACCAG | 0.0292 ± 0.0095
54 | AATCTGAT | 0.057 ± 0.016
55 | CGCCCCCA | -0.198 ± 0.069
56 | AGGGCGGC | -0.0202 ± 0.17
57 | ACGATCGC | 0.0237 ± 0.025
58 | AGTCACGA | -0.0662 ± 0.009
59 | GATCGGTA | 0.0193 ± 0.038
60 | AGTGCCCG | -0.183 ± 0.011
61 | CCCCCAGC | -0.295 ± 0.034
62 | GCAACCGA | -0.233 ± 0.078
63 | AAGGCCGG | -0.146 ± 0.023
64 | TGATATAA | 0.232 ± 0.064
65 | CAGTAGCG | -0.205 ± 0.045
66 | CCTTTCAC | 0.0665 ± 0.067
67 | GTATTAGA | 0.182 ± 0.073
68 | GTATCAAA | 0.167 ± 0.037
69 | CTTCCCCA | 0.0675 ± 0.046
70 | ACGTGGAA | 0.188 ± 0.014
71 | ATATATCA | 0.212 ± 0.014
72 | ACTTTTGG | 0.145 ± 0.018
73 | AGTTTAAA | 0.181 ± 0.021
74 | AACTATAG | 0.212 ± 0.074
75 | AGGTGGCA | -0.0941 ± 0.015

Row | Sequence | PBM 8-mer E-score
76 | ATATAGTA | 0.231 ± 0.019
77 | CATATAGG | 0.145 ± 0.0097
78 | CCATATGG | 0.295 ± 0.008
79 | ATATAAAC | 0.315 ± 0.054
80 | CCAGCCTC | -0.148 ± 0.047
81 | CCATTTAC | 0.106 ± 0.12
82 | CAATTGGC | 0.244 ± 0.016
83 | CGTTGTGA | -0.116 ± 0.13
84 | CCACACTA | 0.261 ± 0.026
85 | CTTATGCA | 0.0234 ± 0.047
86 | CATGTTAG | 0.111 ± 0.049
87 | ACATAGCG | 0.00456 ± 0.11
88 | CGTTTCAA | -0.171 ± 0.036
89 | CGACCATC | -0.0509 ± 0.089
90 | AGGTCTAG | 0.0236 ± 0.096
91 | CCACGTGA | 0.358 ± 0.053
92 | ACCCTCCA | 0.168 ± 0.0021
93 | AATTGTAC | 0.22 ± 0.0078
94 | ATTATATC | 0.243 ± 0.051
95 | TGGGGGAA | 0.0001 ± 0.016
96 | ACGCACAG | -0.104 ± 0.024
97 | ATATCCTA | 0.0987 ± 0.0053
98 | ACCCCGGC | -0.00709 ± 0.083
99 | GTCCAAAA | -0.0163 ± 0.058
100 | ACGAGGTC | 0.0484 ± 0.023

Row | Sequence | PBM 8-mer E-score
101 | CCGCTTGC | -0.142 ± 0.036
102 | ACGCCCCG | -0.107 ± 0.028
103 | TGACTACA | 0.0909 ± 0.018
104 | ATGTGAAA | 0.319 ± 0.026
105 | ATTGGGGC | 0.253 ± 0.019
106 | CACGCGTA | 0.175 ± 0.043
107 | CGGGTATA | 0.0393 ± 0.086
108 | CGAATTTA | 0.131 ± 0.035
109 | AAAATGGG | -0.206 ± 0.0038
110 | GTTAACTA | 0.2576 ± 0.002
111 | AACACGCG | 0.213 ± 0.0048
112 | TAAATGTA | 0.281 ± 0.054
113 | AGTAATAG | 0.254 ± 0.02
114 | GGGCGTCA | 0.12 ± 0.063
115 | ATACAAAT | 0.216 ± 0.0091
116 | ACCATGCA | 0.187 ± 0.0036
117 | CTACATAA | 0.122 ± 0.021
118 | CATTAGTA | -0.0474 ± 0.081
119 | GACCCATC | -0.0849 ± 0.083
120 | AACTATTC | -0.0563 ± 0.067
121 | TACATAAA | 0.229 ± 0.018
122 | ATTTGTTG | 0.266 ± 0.034
123 | CAGCATGG | 0.258 ± 0.074
124 | AATGTACG | 0.0758 ± 0.021
125 | AACATATG | 0.0968 ± 0.03

Row | Sequence | PBM 8-mer E-score
126 | CTGTATTA | 0.141 ± 0.0065
127 | CGCGCAGC | -0.126 ± 0.023
128 | AGTCGCAA | 0.119 ± 0.018
129 | GAGTAAGC | -0.0367 ± 0.065
130 | ATCACGCA | 0.00557 ± 0.0074
131 | CCCTCCCA | 0.353 ± 0.04
132 | AGGAGCCC | 0.00737 ± 0.03
133 | GAGCTTCC | -0.0166 ± 0.072
134 | TAATTATA | 0.245 ± 0.027
135 | ATATCTTA | 0.19 ± 0.0044
136 | CTCCATCA | 0.0787 ± 0.11
137 | CCTCCCCC | -0.0661 ± 0.021
138 | AGTCACGC | 0.26 ± 0.037
139 | GTTAACAA | 0.239 ± 0.026
140 | GTAAAACA | 0.174 ± 0.056
141 | GTATTATA | 0.259 ± 0.053
142 | TATATAAA | 0.275 ± 0.019
143 | ATTACCCC | 0.169 ± 0.065
144 | CCACCCGG | -0.213 ± 0.012
145 | AATAAATA | 0.0526 ± 0.066
146 | AACCCAAA | 0.0422 ± 0.03
147 | CGGGTACA | -0.205 ± 0.03
148 | ACGTGCCT | 0.257 ± 0.045
149 | GAACGAAC | -0.022 ± 0.033
150 | ACATGTTA | 0.3172 ± 0.0015

Row | Sequence | PBM 8-mer E-score
151 | ATACTGAT | 0.2387 ± 0.00027
152 | AATTAGTC | 0.0516 ± 0.035
153 | CTGATTCA | -0.006 ± 0.016
154 | AACCATTA | 0.293 ± 0.0072
155 | GCCTTAGC | -0.154 ± 0.029
156 | CCACCCCC | -0.0899 ± 0.002
157 | ATTCTAGG | -0.0261 ± 0.025
158 | ATTTTGTG | 0.0633 ± 0.081
159 | CGTCGGCA | -0.197 ± 0.056
160 | GCAGATAC | 0.04 ± 0.079
161 | ACGAAAAG | 0.0249 ± 0.0051
162 | AACTCAAA | 0.172 ± 0.036
163 | ATTATAGA | 0.0771 ± 0.056
164 | TACGAGAA | 0.0414 ± 0.0095
165 | AATTATTG | 0.196 ± 0.015
166 | ACATCACT | 0.176 ± 0.046
167 | GACTACTA | 0.12 ± 0.12
168 | CTCATTAC | 0.197 ± 0.087
169 | ATAATCTA | 0.141 ± 0.07
170 | TGGAACCA | -0.0848 ± 0.06
171 | GATACGGC | -0.079 ± 0.018
172 | GTGTGGAA | 0.118 ± 0.01
173 | CGAATTGA | 0.141 ± 0.014

From the supplement of paper PMC12636033
